# The panel holds about 83,000 compounds, 20% with a hit somewhere; the sample as a whole holds those more often.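 Negative percent growth values reflect cell death: -40 means 40% of the cells present at the start died, and -100 means all died.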 Unmarked numbers belong to inactive results. Activity calls are given as the source filed them.
# Test system: HOP-62 NSCLC
# Experiment: NCI-60 one-dose screen, 48 h (100 = growth as untreated, 0 = no growth, -100 = all killed)
# Conditions: 10 µM unless noted
# Protocol: Growth inhibition of the HOP-62 human Non-Small Cell Lung tumor cell line is measured as a screen for anti-cancer activity. Cells are grown in 96 well plates and exposed to the test compound for 48 hours. Compounds are tested at a single concentration, which is 10^-5 M for most compounds. The reported endpoint is percent growth (GI% or GIPRCNT), where numbers from 0 - 100% represent growth inhibition, and numbers from -100% - 0 represent cell death. For example, a value of 40 represents 60% growth inhibition. A value of 0 means no net growth occurred over the course of the experiment. A value of -40 indicates 40% of cells at the beginning of the experiment died by the end of the experiment. A value of -100 means all cells are dead at the end of the experiment.
# NCI-60 Human Tumor Cell Lines Screen was performed using the standard one-dose NCI protocol, which is described in more detail at https://dtp.cancer.gov/discovery_development/nci-60/default.htm.
# Compounds with GIPRCNT values below 10 were considered active. Activity score was based on GIPRCNT using the following formula: […]
# Score is 0 for GIPRCNT values of 100 or above, 50 for GIPRCNT values of 0, and 100 for GIPRCNT values of -100.
row,SMILES,growth
1,O=C(NNC(=O)c1nc2cc(F)ccc2n2cccc12)c1cnccn1,29.7%
2,Cc1[nH]c(C2CC(c3ccc(C(F)(F)F)c(F)c3)=NN2c2ccccc2)c(C)c1C(=O)NCC(F)(F)F (stereo not given),91.4%
3,COC(=O)c1nc(-c2ccccc2)oc1S(=O)(=O)NCC(c1ccc(Cl)cc1)N1CCOCC1 (stereo not given),96.3%
4,Cc1ccc2c(-c3nnc(N)s3)cc(=O)oc2c1C,101%
5,CCN(CC)CCCOc1ccc2ncnc(Nc3ccc(Oc4cccc(C(F)(F)F)c4)c(Cl)c3)c2c1,13.6%
6,Cc1cc(Nc2ccc(C(=O)N3CCCC3)cc2)nc(NCCCNc2ccnc3cc(Cl)ccc23)n1,81.2%
7,COc1ccc(C(=O)/C=C/c2ccc(Cl)cc2)cc1S(=O)(=O)Nc1c(N)nc(SC)[nH]c1=O,32.6%
8,O=C1/C(=C\c2ccccn2)c2ccccc2N1c1c(Cl)cccc1Cl,23.3%
9,CCOc1c(OC)cc2c(c1O)C(=O)N[C@@H]1[C@@H](O)[C@@H](O)[C@H](O)C[C@@H]21,98.6%
10,CCN(CC)c1ccc(/C=N/NC(=O)Cc2ccc(Nc3ccnc(C(F)(F)F)c3)cc2)c(O)c1,24.5%
11,CSC1=Nc2c(c(C)c(-c3ccccc3)n2CCCC(=O)O)C2=NC(=O)C[C@H](C)N12,89.7%
12,Cc1cccc[n+]1C1c2ccccc2-c2ccccc21,70.5%
13,COC(=O)c1c2c(n3ccccc13)C(=O)c1ccccc1C2=O,68.7%
14,CC1=C(C(=O)Nc2ccccc2)C(c2ccc3c(c2)OCO3)NC(=S)N1 (stereo not given),121%
15,COc1ccc(/C=C2\CN(C(=O)C(Cl)Cl)C/C(=C\c3ccc(OC)cc3)C2=O)cc1,40.5%
16,Cc1nnc(-c2ccc3c(c2)nc(/C=C/c2ccccc2)n3C2CCCCC2)o1,83%
17,COc1ccc(/C=C/C(=O)c2cc3c(N)c(C(=O)Nc4cccc(Cl)c4C)sc3nc2C)cc1,20.7%
18,CC(=O)c1ccc(Nc2nccc(-c3ccc4ccccc4c3)n2)cc1,102%
19,CNC(=O)c1cc(Oc2cccc3nc(NC(=O)Nc4cc(C(F)(F)F)ccc4Cl)ccc23)ccn1,95.2%
20,COc1cc(/C=N/Nc2ccc(Br)cc2)cc(OC)c1OC,93.1%

row,SMILES,growth
1,NC(=O)c1cccc([C@@H]2O[C@H](CO)[C@@H](O)[C@H]2O)c1,47.7%
2,COc1ccc(-c2nn(-c3ccccc3)cc2/C=C/C(=O)NNC(=O)Nc2ccc(C)cc2)cc1,102%
3,C/C=C(\C)C(=O)N[C@H]1C(O)C[C@]2(C)C3CC[C@@]4(C)C(CC[C@@H]4C(C)N(C)C)C3CCC2C1O (stereo not given in full),86.8%
4,CC(C)(C)n1cc(-c2ccnc(NCCNS(=O)(=O)c3ccc(O)cc3)c2)c(-c2cccc(O)c2)n1,101%
5,NNCCc1ccc(NC(=O)CCCc2ccc(C(=O)Nc3ccccc3N)cc2)cc1,69.6%
6,COc1ccc(Cn2cc3c(c2-c2ccccc2)CCc2cnoc2-3)cc1,30.1%
7,COc1cc(/C=C/C(=O)/C=C(O)/C=C/c2ccc(OC(=O)C34CC5CC(CC(C5)C3)C4)c(OC)c2)ccc1OC(=O)C12CC3CC(CC(C3)C1)C2,99.1%
8,CCOC(=O)C(=CNc1cnc(Nc2ccc(N3CCOCC3)cc2)nc1Oc1ccc(OC)cc1)C(=O)OCC,23.5%
9,N#Cc1c(Nc2ccc(N3CCOCC3)cc2)nc(SCC(=O)c2ccc(Br)cc2)nc1-c1ccccc1,92.6%
10,CN1CCN(CC(=O)Nc2ccc3ncnc(Nc4ccc(Oc5cccc(C(F)(F)F)c5)c(Cl)c4)c3c2)CC1,54.1%
11,CC1=CCC(OC(=O)C(C)(C)CC(O)(C(C)O)C(O)C2(C)C=CC(Cc3ccc(C(C)C)cc3)(C(C)C)CC2)(C(C)C)CC1 (stereo not given),99.2%
12,c1nc2ccc(-c3cc4ccc5[nH]ncc5c4c4c3CCCC4)cc2[nH]1,74.3%
13,CC1CCN(C(=S)SCC(=O)NC(=O)c2ccccc2)CC1,96.7%
14,Clc1ccccc1-c1cnn2cc(-c3ccccc3)cnc12,86%
15,C=CCN1C(=O)c2cccc3c(N4CCOCC4)ccc(c23)C1=O,26.4%
16,CCN1CCN(c2cc(C)nc(N(CCNc3ccnc4cc(Cl)ccc34)Cc3ccc4c(c3)OCO4)n2)CC1,-14.3% (active)
17,COc1cc(OC)c(C(=O)C(CN(C)C)CN(C)C)cc1OC,84.7%
18,Cc1ccc(C(=O)Nc2cccc(C#Cc3cccc4[nH]nc(N)c34)c2)cc1C(F)(F)F,58.7%
19,Cc1nn(-c2cc(NC3CCC(O)CC3)c3c(=O)[nH]c(CCC(F)(F)F)cc3c2)c2c1C(=O)CC(C)(C)C2 (stereo not given),44%
20,O=C(Nc1ccccc1O)c1ccc(CNC(=O)c2ccsc2Nc2ccnc(C(F)(F)F)c2)cc1,47.6%
